Consider 15 sequences from publication PMC4081100, “A DNA-binding-site landscape and regulatory network analysis for NAC transcription factors in Arabidopsis thaliana”.

Experiment in all cases: universal protein binding microarray (PBM); transcription factors of Arabidopsis thaliana; high values mean tight binding
Conditions in all cases: protein: recombinant; tags: GST; chain copies: 2; dsDNA, one strand shown

Assay [1] deals with T1, GST-ANAC092(1-176) (Arabidopsis thaliana, UniProt Q9FKA0 1-176).
T1 sequence: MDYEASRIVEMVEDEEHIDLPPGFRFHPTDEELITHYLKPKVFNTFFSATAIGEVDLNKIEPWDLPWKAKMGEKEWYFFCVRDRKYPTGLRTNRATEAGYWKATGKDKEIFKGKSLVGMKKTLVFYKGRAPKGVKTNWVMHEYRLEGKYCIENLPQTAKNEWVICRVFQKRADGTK
A digest of the protocol:
(§1)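 For zinc-finger proteins, zinc acetate was added while GST-tagged NAC-domain, full-length or DNA-binding-domain proteins were induced in cells. Purification used glutathione–Sepharose 4B, and quantification used A280 or anti-GST western blot. Custom all-10-mer Agilent 4 × 180K arrays, made double-stranded by primer extension, each received a protein at 200 to 500 nM final in duplicate. Scoring covered gapped and ungapped 8-mers, with binding given as the normalised enrichment score (E-score).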

The target of assay [2] is GST-NTL6(1-168) (Arabidopsis thaliana, UniProt Q9SCK6 1-168). The gist of the method:
as §1

The target in assay [3] is T2, GST-ANAC019 NAC domain (Arabidopsis thaliana, UniProt Q9C932 14-162).
T2 sequence: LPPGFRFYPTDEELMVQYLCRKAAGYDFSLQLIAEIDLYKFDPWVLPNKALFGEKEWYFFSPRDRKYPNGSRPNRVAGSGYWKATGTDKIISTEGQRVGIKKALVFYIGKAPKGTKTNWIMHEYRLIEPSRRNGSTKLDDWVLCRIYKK
A digest of the protocol: as §1

Assay [4] deals with T3, GST-ANAC055(1-171) (Arabidopsis thaliana, UniProt Q9LDY8 1-171).
T3 sequence: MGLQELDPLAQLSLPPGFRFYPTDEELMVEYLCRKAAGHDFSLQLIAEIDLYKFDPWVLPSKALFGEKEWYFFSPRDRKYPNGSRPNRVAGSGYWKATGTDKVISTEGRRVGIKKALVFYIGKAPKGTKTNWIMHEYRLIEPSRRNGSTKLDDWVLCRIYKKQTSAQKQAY
A digest of the protocol:
as §1

The target of assay [5] is T4, GST-ATAF1 NAC domain (Arabidopsis thaliana, UniProt Q39013 7-158).
T4 sequence: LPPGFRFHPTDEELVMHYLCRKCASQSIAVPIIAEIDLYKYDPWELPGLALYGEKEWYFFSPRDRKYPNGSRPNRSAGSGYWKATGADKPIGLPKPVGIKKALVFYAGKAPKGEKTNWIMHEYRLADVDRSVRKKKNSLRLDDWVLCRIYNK
The gist of the method: as §1

In assay [6] the target is T5, GST-ANAC092(1-285) full length (Arabidopsis thaliana, UniProt Q9FKA0 1-285).
T5 sequence: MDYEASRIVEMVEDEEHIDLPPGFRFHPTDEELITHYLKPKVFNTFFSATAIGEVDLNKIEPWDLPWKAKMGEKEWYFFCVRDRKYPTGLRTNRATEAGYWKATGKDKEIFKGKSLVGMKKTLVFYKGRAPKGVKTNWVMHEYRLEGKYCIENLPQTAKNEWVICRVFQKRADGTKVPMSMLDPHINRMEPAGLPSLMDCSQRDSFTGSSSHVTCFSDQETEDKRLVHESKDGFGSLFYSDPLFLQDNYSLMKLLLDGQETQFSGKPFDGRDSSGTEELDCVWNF
A digest of the protocol:
as §1

For assay [7], the target named is T6, GST-NAP(1-166) (Arabidopsis thaliana, UniProt O49255 1-166).
T6 sequence: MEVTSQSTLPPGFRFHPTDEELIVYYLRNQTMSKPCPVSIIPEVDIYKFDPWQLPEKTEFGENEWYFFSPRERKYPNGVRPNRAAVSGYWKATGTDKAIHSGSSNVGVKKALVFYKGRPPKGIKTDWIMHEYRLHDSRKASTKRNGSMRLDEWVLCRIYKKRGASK
A digest of the protocol: as §1

The target in assay [8] is T7, GST-NTL8 NAC domain (Arabidopsis thaliana, UniProt Q9XIN7 14-156).
T7 sequence: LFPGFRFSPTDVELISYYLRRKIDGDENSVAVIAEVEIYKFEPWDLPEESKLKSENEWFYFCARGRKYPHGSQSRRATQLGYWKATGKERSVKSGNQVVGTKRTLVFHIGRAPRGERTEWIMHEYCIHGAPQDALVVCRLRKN
A digest of the protocol: as §1

Assay [9] addresses T8, GST-SND1(1-203) (Arabidopsis thaliana, UniProt Q9LPI7 1-203).
T8 sequence: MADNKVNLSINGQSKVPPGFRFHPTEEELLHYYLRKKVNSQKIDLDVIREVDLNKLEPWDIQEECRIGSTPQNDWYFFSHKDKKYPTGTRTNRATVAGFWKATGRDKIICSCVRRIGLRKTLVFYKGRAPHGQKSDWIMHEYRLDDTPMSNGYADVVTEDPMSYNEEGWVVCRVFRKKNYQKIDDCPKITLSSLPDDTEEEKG
The gist of the method:
as §1

Assay [10] has as its target T9, GST-VND3 NAC domain (Arabidopsis thaliana, UniProt Q9FH59 12-162).
T9 sequence: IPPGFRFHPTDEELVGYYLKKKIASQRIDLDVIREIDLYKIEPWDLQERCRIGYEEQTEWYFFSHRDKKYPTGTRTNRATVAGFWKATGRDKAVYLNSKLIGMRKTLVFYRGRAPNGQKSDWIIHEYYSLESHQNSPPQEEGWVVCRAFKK
The gist of the method:
as §1

The target in assay [11] is T10, GST-VND7 NAC domain (Arabidopsis thaliana, UniProt Q9C8W9 9-158).
T10 sequence: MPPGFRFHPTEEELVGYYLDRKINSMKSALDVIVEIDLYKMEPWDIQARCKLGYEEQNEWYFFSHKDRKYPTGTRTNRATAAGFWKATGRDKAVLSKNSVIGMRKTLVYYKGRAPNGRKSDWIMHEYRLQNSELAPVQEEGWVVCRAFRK
A digest of the protocol: as §1

Assay [12] has as its target T11, GST-NST2(1-184) (Arabidopsis thaliana, UniProt Q9M274 1-184).
T11 sequence: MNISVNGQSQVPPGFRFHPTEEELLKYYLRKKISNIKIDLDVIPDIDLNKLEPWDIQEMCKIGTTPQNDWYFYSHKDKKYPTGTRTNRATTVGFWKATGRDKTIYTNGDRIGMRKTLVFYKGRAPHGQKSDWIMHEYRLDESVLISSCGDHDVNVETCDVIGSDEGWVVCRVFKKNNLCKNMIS
A digest of the protocol:
as §1

GST-NTL6(1-168), sequence (Q9SCK6 1-168): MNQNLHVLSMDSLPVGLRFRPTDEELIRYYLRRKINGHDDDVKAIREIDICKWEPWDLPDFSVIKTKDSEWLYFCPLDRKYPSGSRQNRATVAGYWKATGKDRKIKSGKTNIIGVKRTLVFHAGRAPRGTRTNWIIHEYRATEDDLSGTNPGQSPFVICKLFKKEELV

For the sequence AGGGAAAA, the binding signal in assay [1] is 0.22 E-score; in assay [2], 0.201 E-score; in assay [3], 0.131 E-score; in assay [4] it was 0.111 E-score; in assay [5] it was 0.187 E-score; in assay [6], 0.0865 E-score. Moreover, the binding signal in assay [7] turned out to be 0.117 E-score; in assay [8], 0.416 E-score; in assay [9], 0.115 E-score; in [10], 0.0874 E-score; in assay [11] it was 0.192 E-score.

In the case of ACGTTTCC, the binding signal in assay [1] stood at 0.411 E-score; in assay [2], 0.141 E-score; in assay [3] it was 0.312 E-score; in [4] it was 0.343 E-score; in assay [5], 0.327 E-score; in assay [6], 0.432 E-score. Moreover, the binding signal in assay [7] was 0.354 E-score; in [12] it was 0.255 E-score; in assay [8] it was 0.439 E-score; in [9] it was 0.381 E-score; in assay [10], 0.347 E-score; in assay [11], 0.359 E-score.

Regarding GTTGAGTA, the binding signal in assay [1] is 0.305 E-score; in assay [2] it was 0.152 E-score; in assay [3], 0.0635 E-score; in assay [4], 0.0864 E-score; in [5], 0.139 E-score; in [6] it was 0.386 E-score. The binding signal amounted to 0.279 E-score in assay [12], 0.419 E-score in [9], 0.0828 E-score in [10] and 0.108 E-score in assay [11].

For the sequence GAAGGTAA, the binding signal is 0.174 E-score in [1]; 0.329 E-score in [2]; 0.158 E-score in assay [3]; 0.111 E-score in assay [4]; 0.22 E-score in assay [5]; 0.25 E-score in [6]. For the same sequence, the binding signal in assay [12] amounted to 0.255 E-score; in [8], 0.463 E-score; in assay [9], 0.227 E-score; in assay [10] it was 0.148 E-score; in [11], 0.141 E-score.

For the sequence AGGAAACG, the binding signal in assay [1] came to 0.207 E-score; in [2] it was 0.125 E-score; in assay [3] it was 0.0614 E-score; in [4], 0.149 E-score; in [5], 0.208 E-score; in assay [6] it was 0.132 E-score. Also, the binding signal in assay [7] amounted to 0.183 E-score; in assay [12], 0.132 E-score; in [8], 0.451 E-score; in [9] it was 0.224 E-score; in assay [10] it was 0.109 E-score; in assay [11], 0.112 E-score.

With CTAAGTTA, the binding signal in assay [1] was 0.294 E-score; in [2], 0.393 E-score; in assay [4], 0.13 E-score; in assay [5], 0.173 E-score; in assay [6], 0.279 E-score; in assay [12] it was 0.282 E-score. In addition, the binding signal in [9] was found to be 0.413 E-score; in [10], 0.21 E-score; in assay [11] it was 0.0803 E-score.

Regarding ATACTTAA, the binding signal in [1] came to 0.0831 E-score; in assay [2], 0.445 E-score; in assay [4] it was 0.14 E-score; in assay [5], 0.245 E-score; in [6] it was 0.164 E-score; in assay [7], 0.0565 E-score. In addition, the binding signal in assay [12] amounted to 0.224 E-score; in assay [8], 0.154 E-score; in assay [9], 0.246 E-score; in [10], 0.187 E-score; in [11] it was 0.106 E-score.

For the sequence AAGCAACA, the binding signal was 0.387 E-score in assay [1]; 0.333 E-score in assay [2]; 0.134 E-score in [4]; 0.0645 E-score in assay [5]; 0.405 E-score in assay [6]; 0.342 E-score in assay [12]. Further, the binding signal in assay [8] worked out at 0.194 E-score; in assay [9], 0.439 E-score; in [10] it was 0.0696 E-score; in assay [11], 0.146 E-score.

Take ATACGCTA: the binding signal in assay [1] came to 0.451 E-score; in assay [2], 0.0936 E-score; in [4], 0.223 E-score; in assay [5] it was 0.187 E-score; in [6], 0.466 E-score; in [7] it was 0.155 E-score. Also, the binding signal in assay [12] worked out at 0.331 E-score; in assay [9] it was 0.458 E-score; in assay [10], 0.163 E-score; in assay [11] it was 0.182 E-score.

Regarding GTAACTTA, the binding signal in [1] is 0.271 E-score; in assay [2], 0.375 E-score; in assay [4], 0.185 E-score; in [5], 0.233 E-score; in assay [6] it was 0.357 E-score; in [7], 0.133 E-score. Besides, the binding signal in assay [12] is 0.306 E-score; in assay [8] it was 0.229 E-score; in assay [9] it was 0.43 E-score; in assay [10], 0.195 E-score; in [11], 0.141 E-score.

Take GTTAAGTA: the binding signal amounted to 0.119 E-score in assay [1]; 0.45 E-score in [2]; 0.171 E-score in [3]; 0.0947 E-score in assay [4]; 0.218 E-score in [5]; 0.123 E-score in [6]. The binding signal in assay [12] amounted to 0.148 E-score; in [8], 0.228 E-score; in assay [9] it was 0.202 E-score; in assay [10] it was 0.245 E-score; in assay [11] it was 0.0716 E-score.

As to ATTGCTTC, the binding signal worked out at 0.259 E-score in assay [1]; 0.348 E-score in assay [2]; 0.108 E-score in assay [3]; 0.0988 E-score in assay [4]; 0.351 E-score in [6]; 0.259 E-score in assay [12]. Also, the binding signal was determined as 0.278 E-score in assay [8], 0.411 E-score in assay [9], 0.143 E-score in assay [10] and 0.213 E-score in assay [11].

Turning to CTAGGAAA, the binding signal in assay [1] turned out to be 0.146 E-score; in assay [2] it was 0.188 E-score; in assay [3] it was 0.18 E-score; in [4] it was 0.214 E-score; in [5] it was 0.167 E-score; in assay [6] it was 0.0932 E-score. The binding signal in [12] was 0.187 E-score; in assay [8], 0.425 E-score; in [9], 0.145 E-score; in [10], 0.219 E-score; in assay [11], 0.13 E-score.

Consider AAGCAAGC, for which the binding signal in [1] was determined as 0.344 E-score; in [2] it was 0.167 E-score; in assay [3] it was 0.0929 E-score; in assay [6], 0.417 E-score; in [12], 0.23 E-score; in assay [8] it was 0.209 E-score. Further, the binding signal was 0.443 E-score in [9], 0.139 E-score in assay [10] and 0.114 E-score in assay [11].

In the case of TGAAGTAA, the binding signal in [1] was determined as 0.242 E-score; in assay [2], 0.377 E-score; in assay [4], 0.155 E-score; in assay [5], 0.169 E-score; in [6], 0.323 E-score; in assay [12], 0.324 E-score. Besides, the binding signal in assay [8] worked out at 0.437 E-score; in assay [9] it was 0.424 E-score; in [10], 0.131 E-score; in assay [11], 0.132 E-score.
